Experimental data reported in PubChem BioAssay (NCATS).
Inconclusive results are not listed. Active and inactive are the calls of the source. The call rests on the fitted dose curve; in most records, active means well fitted curve in the direction sought with a large enough effect; inconclusive means small, poorly fitted or top-dose-only effect, or another doubt; inactive means no such curve, though single readings can be large; an effect the other way counts as inactive or inconclusive.

Columns and labels:
[1] = Quantitative High-Throughput drug screen in 47 multiple myeloma cell lines against the NCATS MIPE library collection: KMS11_JCRBsus cell viability assay (AID 1919873); conditions: KMS11 myeloma viability, CellTiter-Glo ATP luminescence, 48 h; series mostly up to 45.8 µM; further: nearly all actives have a fitted effect of over 50% in size; further: potency means the concentration at half of the fitted maximal effect
How it was run: (§1)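 Plated at 500 cells per well, myeloma lines received MIPE 4.0 compounds by pin tool. Following 48 h culture at 37 °C, CellTiter-Glo luminescence gave viability relative to DMSO and media-only controls.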

[2] = Quantitative High-Throughput drug screen in 47 multiple myeloma cell lines against the NCATS MIPE library collection: KMS28BM_JCRB cell viability assay (AID 1919874); conditions: CellTiter-Glo ATP, 48 h; series mostly up to 45.8 µM; further: nearly all actives have a fitted effect of over 35% in size; further: potency means the concentration at half of the fitted maximal effect
How it was run: as §1

[3] = Quantitative High-Throughput drug screen in 47 multiple myeloma cell lines against the NCATS MIPE library collection: OPM2_DSMZ cell viability assay (AID 1919872); conditions: OPM2 myeloma viability, CellTiter-Glo ATP luminescence, 48 h; series mostly up to 45.8 µM; further: nearly all actives have a fitted effect of over 30% in size; further: potency means the concentration at half of the fitted maximal effect
How it was run: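 Myeloma cells (500 per well) were exposed to MIPE 4.0 compounds by pin transfer and incubated 48 hours at 37C, 5% CO2. Viability was read as ATP by CellTiter-Glo luminescence, normalised to DMSO (100%) and media-only (0%) wells.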

[4] = target: Cytochrome P450 3A4 (Homo sapiens) (UniProt P08684); experiment: qHTS for inhibitors of CYP3A4 against the NCATS DSHEA and TCM libraries (AID 1919971); conditions: recombinant CYP3A4 enzyme activity, luminescence qHTS; series mostly up to 34.1 µM;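 further: on the % scale 0 is the no-effect control and ±100 the full control effect; inhibition lowers luminescence from luciferin made by CYP3A4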
How it was run: (§2)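 Light output from converted D-luciferin reports remaining CYP activity. Compounds preincubate with enzyme and substrate for 15 min; NADPH regeneration (1x final) runs the reaction for 30-45 min.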

[5] = target: Cytochrome P450 2D6 (Homo sapiens) (UniProt P10635); experiment: qHTS for inhibitors of CYP2D6 against the NCATS DSHEA and TCM libraries (AID 1919972); conditions: CYP2D6 enzymatic inhibition, luminescence qHTS; series mostly up to 34.1 µM; further: on the % scale 0 is the no-effect control and ±100 the full control effect
How it was run: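 Steps: enzyme plus luciferin substrate dispensed; test substances pinned; 15 min RT; 1x NADPH regenerating solution added, 30–45 min RT protected from light; detection reagent, 30 min RT; luminescence measured. Minus-enzyme wells as background.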

[6] = target: Cytochrome P450 2C9 (Homo sapiens) (UniProt P11712); experiment: qHTS for inhibitors of CYP2C9 against the NCATS DSHEA and TCM libraries (AID 1919973); conditions: recombinant CYP2C9 enzyme activity, luminescence; series mostly up to 34.1 µM;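 further: luminogenic pro-luciferin CYP2C9 substrate turned into luciferin with NADPH regeneration; on the % scale 0 is the no-effect control and ±100 the full control effect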
How it was run: as §2

[7] = KB-3-1 P-gp reporter qHTS against the NCATS DSHEA and TCM libraries (AID 1919975); conditions: KB-3-1 parental cells, CellTiter-Glo luminescence viability, 72 h; series mostly up to 26.1 µM; further: 0% is about no effect
How it was run: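 72 h exposure of KB-3-1 cells (DMEM, 10% FBS) to DSHEA/TCM samples, concentration-response; cell viability measured as CellTiter-Glo luminescence after 30 min at room temperature.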

[8] = qHTS Counterscreen for compound interference against the NCATS DSHEA and TCM libraries (AID 1919978); conditions: firefly luciferase detection reagent interference, luminescence; further: % of control where 0% means no effect
How it was run: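 Read-out is luminescence after 30 min at RT with luciferin detection reagent. Before that, compounds (19.5 nM to 39.8 uM final) sat 15 min at RT with 1 uM D-luciferin or 100 mM potassium phosphate buffer. PTC124 served as intraplate control.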

[9] = Dual reporter qHTS for agonist of Pregnane X Receptor (hPXR) against the NCATS DSHEA and TCM libraries: Fluorescence readout (AID 1920058); conditions: PXR dual reporter cells; series mostly up to 40 µM; further: 0% is about no effect
How it was run: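 Measures viability of the PXR reporter HepG2 line by protease-substrate fluorescence (405/540 nm), taken 1 h after CellTiter-Fluor addition. Substances are tested as concentration series over a ~24 h exposure, with rifampicin as agonist control.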

Sequence of Cytochrome P450 2C9 (Homo sapiens) (P11712 whole entry, looked up): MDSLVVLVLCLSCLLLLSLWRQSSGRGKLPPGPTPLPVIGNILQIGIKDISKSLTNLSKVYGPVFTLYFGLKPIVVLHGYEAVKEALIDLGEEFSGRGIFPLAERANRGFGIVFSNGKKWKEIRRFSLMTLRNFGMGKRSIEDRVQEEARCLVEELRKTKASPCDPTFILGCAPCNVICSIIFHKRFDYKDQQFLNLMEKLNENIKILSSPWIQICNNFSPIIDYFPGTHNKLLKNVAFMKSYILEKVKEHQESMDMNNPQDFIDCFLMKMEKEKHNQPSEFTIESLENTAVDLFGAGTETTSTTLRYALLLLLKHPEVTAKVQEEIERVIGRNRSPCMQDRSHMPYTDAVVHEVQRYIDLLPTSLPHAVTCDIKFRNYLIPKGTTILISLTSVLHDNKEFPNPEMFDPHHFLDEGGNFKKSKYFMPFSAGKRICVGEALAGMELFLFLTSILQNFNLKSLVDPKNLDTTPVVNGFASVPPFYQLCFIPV
Sequence of Cytochrome P450 2D6 (Homo sapiens) (P10635 whole entry, looked up): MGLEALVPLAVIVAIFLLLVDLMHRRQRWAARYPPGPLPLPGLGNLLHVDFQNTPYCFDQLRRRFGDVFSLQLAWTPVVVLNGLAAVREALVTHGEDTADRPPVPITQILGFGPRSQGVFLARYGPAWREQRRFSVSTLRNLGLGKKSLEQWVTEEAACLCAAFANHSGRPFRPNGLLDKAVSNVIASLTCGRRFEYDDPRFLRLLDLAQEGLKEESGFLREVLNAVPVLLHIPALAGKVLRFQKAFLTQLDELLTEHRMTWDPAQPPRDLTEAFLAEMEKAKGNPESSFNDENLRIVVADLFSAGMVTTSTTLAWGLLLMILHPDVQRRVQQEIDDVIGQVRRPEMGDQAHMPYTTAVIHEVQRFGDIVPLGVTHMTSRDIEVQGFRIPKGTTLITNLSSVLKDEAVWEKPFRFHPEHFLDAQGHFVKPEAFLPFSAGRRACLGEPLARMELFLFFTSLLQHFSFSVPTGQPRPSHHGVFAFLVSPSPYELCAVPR
Sequence of Cytochrome P450 3A4 (Homo sapiens) (P08684 whole entry, looked up): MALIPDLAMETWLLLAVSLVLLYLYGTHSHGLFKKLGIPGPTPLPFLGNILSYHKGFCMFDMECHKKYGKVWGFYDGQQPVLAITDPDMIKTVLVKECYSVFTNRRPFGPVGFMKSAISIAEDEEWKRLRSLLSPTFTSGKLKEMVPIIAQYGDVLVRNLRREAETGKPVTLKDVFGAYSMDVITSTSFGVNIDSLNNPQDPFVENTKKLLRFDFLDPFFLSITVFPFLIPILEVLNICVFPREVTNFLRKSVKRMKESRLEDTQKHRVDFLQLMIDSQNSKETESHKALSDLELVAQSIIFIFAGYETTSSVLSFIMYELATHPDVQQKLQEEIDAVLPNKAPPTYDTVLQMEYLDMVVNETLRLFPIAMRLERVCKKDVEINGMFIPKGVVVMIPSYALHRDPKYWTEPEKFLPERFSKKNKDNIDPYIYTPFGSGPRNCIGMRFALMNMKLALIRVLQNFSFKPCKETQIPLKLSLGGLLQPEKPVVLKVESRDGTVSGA

In the case of `CC=CC[C@@H](C)C(=O)[C@H]1C(=O)N[C@@H](C(C)C)C(=O)N(C)CC(=O)N(C)[C@@H](CC(C)C)C(=O)N[C@@H](C(C)C)C(=O)N(C)[C@@H](CC(C)C)C(=O)N[C@@H](C)C(=O)N[C@H](C)C(=O)N(C)[C@@H](CC(C)C)C(=O)N(C)[C@@H](CC(C)C)C(=O)N(C)[C@@H](C(C)C)C(=O)N1C`, the Potency [1] is reported as 14.8 µM (active).

In the case of `O=C(CCN1CCN(C(=O)OCc2cc(Cl)cc(Cl)c2)CC1)c1ccc2[nH]c(=O)oc2c1`, the Potency [1] is reported as “inactive” and the Potency [2] is reported as “inactive”.

With `Cc1ccccc1C(C(=O)NC1CCCCC1)N(C(=O)Cn1ccnc1C)c1cccc(F)c1` (stereo unspecified) the Potency [1] was “inactive”.

In the case of `O=C1c2c(O)cc(O)cc2O[C@H](c2cc(O)c(O)c(O)c2)[C@H]1O`, the Potency [3] is reported as 18.7 µM (active) and the Potency [2] is reported as “inactive”.

With `CN(C)Cc1ccc(-c2nc3cccc4c3n2CCNC4=O)cc1` the Potency [1] was 26.4 µM (active).

In the case of `CC(C)(C)Cn1c(N)nc2ccc(-c3[nH]c(C(C)(C)C)nc3-c3ccc(F)cc3)nc21`, the Potency [1] is reported as “inactive”.

For `CCOC(=O)C1=C(N)Oc2ccc(Br)cc2C1C(C#N)C(=O)OCC` (stereo unspecified), the Potency [1] was 23.5 µM (active) and the Potency [2] was 20.9 µM (active).

For `O=c1cc(-c2cccc3c2Sc2ccccc2S3)oc(N2CCOCC2)c1`, the Potency [1] was 20.9 µM (active).

In the case of `CC=CCC(C)C(O)C1C(=O)NC(CC)C(=O)N(C)CC(=O)N(C)C(CC(C)C)C(=O)NC(C(C)C)C(=O)N(C)C(CC(C)C)C(=O)NC(C)C(=O)NC(C)C(=O)N(C)C(CC(C)C)C(=O)N(C)C(CC(C)C)C(=O)N(C)C(C(C)C)C(=O)N1C` (stereo unspecified), the Potency [1] is reported as “inactive”.

For `C[C@]12CC[C@@H]3c4ccc(O)cc4CC[C@H]3[C@H]1C[C@@H](O)[C@H]2O`, the Potency [3] was “inactive” and the Potency [2] was “inactive”.

With `COc1ccc2c(Oc3ccc(NC(=O)c4c(C)n(CC(C)(C)O)n(-c5ccccc5)c4=O)nc3)ccnc2c1` the Potency [3] was “inactive” and the Potency [2] was “inactive”.

For `O=C(N[C@@H](c1ccccc1)[C@@H]1CCCCN1)c1cccc(C(F)(F)F)c1Cl`, the Potency [1] was “inactive” and the Potency [2] was “inactive”.

In the case of `O=c1cc(-c2ccccc2)oc2cc(O)cc(O)c12`, the Potency [3] is reported as “inactive” and the Potency [2] is reported as “inactive”.

In the case of `Cc1ccc([C@@H]2O[C@H](CO)[C@@H](O)[C@H](O)[C@@H]2O)cc1Cc1ccc(-c2ccc(F)cc2)s1`, the Potency [1] is reported as 23.5 µM (active).

With `COc1cc(O)c2c(c1)C(=O)c1cc(C)cc(O)c1C2=O` the Potency [3] was “inactive”, the outcome [4] was “inactive” and the outcome [5] was “inactive”. The outcome [6] was “inactive”, the outcome [7] was “inactive” and the max response [8] was 1.06% (inactive). The outcome [9] was “inactive”.

In the case of `CC(=O)OC1C(C)OC(Oc2c(-c3ccc(O)cc3)oc3cc(O)cc(O)c3c2=O)C(O)C1OC(C)=O` (stereo unspecified), the Potency [3] is reported as “inactive” and the Potency [2] is reported as “inactive”.

For `Clc1ccc(CCC(Cn2ccnc2)Sc2c(Cl)cccc2Cl)cc1` (stereo unspecified), the Potency [1] was 20.9 µM (active).

For `COc1cc(Nc2ncc(F)c(Nc3ccc4c(n3)NC(=O)C(C)(C)O4)n2)cc(OC)c1OC`, the Potency [3] was 5.9 µM (active) and the Potency [2] was “inactive”.

In the case of `COc1ccc(Cc2ccc(NC(N)=O)cc2)cc1-c1cccc(Cl)c1`, the Potency [3] is reported as “inactive” and the Potency [2] is reported as 13.2 µM (active).

With `Cc1c[nH]c(C=C2C(=O)Nc3ccccc32)c1CCC(=O)O` the Potency [1] was 33.2 µM (active).

For `CN(C[C@@H]1COCCO1)S(=O)(=O)Nc1ccc2ccc3ncc(-c4cnn(C)c4)cc3c(=O)c2c1`, the Potency [1] was 4.18 µM (active).

With `O=C(Nc1cccc(Br)c1)c1cccc(S(=O)(=O)N2CCCCCC2)c1` the Potency [1] was 18.7 µM (active).

In the case of `O=C(Nc1ccccc1Br)N[C@@H]1CCN(c2ccc(C(F)(F)F)cn2)C1`, the Potency [3] is reported as “inactive” and the Potency [2] is reported as 20.9 µM (active).

For `CC(C)C(=O)Nc1ncc(-c2cc(C(F)F)nn2-c2c(Cl)cccc2Cl)s1`, the Potency [1] was 11.8 µM (active) and the Potency [2] was 11.8 µM (active).

In the case of `O=C1Nc2ccc(Cl)cc2C(C#CC2CC2)(C(F)(F)F)O1` (stereo unspecified), the Potency [1] is reported as 20.9 µM (active) and the Potency [2] is reported as 20.9 µM (active).

With `CNC(=O)c1ccccc1Sc1ccc2c(C=Cc3ccccn3)n[nH]c2c1` the Potency [1] was 1.18 µM (active) and the Potency [2] was 23.5 µM (active).

In the case of `COC(=O)N[C@H](C(=O)N1CCC[C@@H]1c1ncc(-c2ccc(-c3ccc(-c4cnc([C@@H]5CCCN5C(=O)[C@@H](NC(=O)OC)C(C)C)[nH]4)cc3)cc2)[nH]1)C(C)C`, the Potency [1] is reported as 26.4 µM (active) and the Potency [2] is reported as 20.9 µM (active).

For `CCS(=O)(=O)N1CC(CC#N)(n2cc(-c3ncnc4[nH]ccc34)cn2)C1`, the Potency [2] was 23.5 µM (active).

With `Cc1c(NC(=O)c2ccc(C(C)(C)C)cc2)cccc1-c1cn(C)c(=O)c(Nc2ccc(C(=O)N3CCOCC3)cc2)n1` the Potency [2] was 18.7 µM (active).

In the case of `CS(=O)(=O)N(Cc1ccco1)CC(O)Cn1c2ccccc2c2ccccc21` (stereo unspecified), the Potency [2] is reported as 26.4 µM (active).
